tim10-1 inh: tim10-1 yeast growth inhibition; 2.2% of 330,000 active; AID 463190; inhibition, % at 20 µM; S. cerevisiae tim10-1 ts strain growth, BacTiter-Glo, 24 h;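 active = inhibition of at least 40%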;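 note: mutant grown at 25 °C; 0% = DMSO wells with yeast and 100% = wells holding no yeast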
TIM10 inh: growth inhibitors of TIM10 yeast strain; S. cerevisiae TIM10 strain growth, BacTiter-Glo luminescence, 24 h; inhibition, % at 10 µM; 1.4% of 330,000 active;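 active = inhibition of 40% or more at the single tested concentration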;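 note: wild-type TIM10 isogenic control strain grown at permissive 25 °C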
tim23-1 inh: tim23-1 yeast growth inhibition; 1.3% of 330,000 active; AID 463212; S. cerevisiae tim23-1 growth, BacTiter-Glo luminescence, 24 h; inhibition, % at 20 µM;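 active = growth inhibition of the mutant yeast at or above 50%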;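 note: temperature-sensitive mutant grown at 25 °C; plate controls were DMSO-treated mutant yeast for no effect and medium wells lacking yeast for full effect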
NALP3 yeast inh: inhibitors of NALP3 inflammasome in yeast | 0.39% of 330,000 active | AID 2825 | Yeast reconstituted NLRP3/ASC/caspase-1, beta-gal luminescence, 24 h | inhibition, % at 10 µM;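 active = inhibition of 50% or more; inactive = inhibition below 50%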;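 note: plate controls were induced DMSO wells for no effect and uninduced yeast grown without galactose for full effect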
PfHsp90 set2: reduces growth (ATP signal) of yeast expressing P. falciparum Hsp90 | inhibition, % at 9.4 µM | 0.32% of 310,000 active | S. cerevisiae expressing PfHsp90, BacTiter-Glo ATP, 48 h; yeast lacking PDR1 and PDR3 efflux regulators;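 active = every replicate shows inhibition above about 80%, whatever the replicate mean, limit read from the data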;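 note: 0% = DMSO neutral controls and 100% = 20 µM radicicol positive controls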
TIM10 conf: confirmation of TIM10 yeast growth inhibitors; shares compounds with TIM10 inh; S. cerevisiae tim10 strain growth, BacTiter-Glo luminescence, 24 h; inhibition, % at 10 µM; 63% of 4,600 active;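 active = inhibition of yeast growth at or above a set limit in either of two replicates at 10 µM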;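 note: this counterscreen used the strain with wild-type TIM10; 0% = yeast with DMSO and 100% = medium wells lacking yeast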
Active calls of the source: *; . = no result shown. Sampled rows, rich in hits. Any-hit rate of the full collection: about 3.7%.

SMILES	tim10-1 inh	TIM10 inh	tim23-1 inh	NALP3 yeast inh	PfHsp90 set2	TIM10 conf
CCN(CC)CCN(C(=O)c1cc2c(ccc3ccccc32)oc1=O)c1nc2cc3c(cc2s1)OCCO3	20	50*	31	14	-10	31
COCC1CCCCN1C(=O)c1ccc2nc(Cc3ccc(OC)c(OC)c3)oc2c1 (stereo not drawn)	7	9	14	13	-73	.
COc1ccc(-c2cc(=Nc3ccc(C)cc3)c3ccccc3o2)cc1	37	55*	48	25	-6	47*
O=C(Nc1ccc(S(=O)(=O)N2CCc3ccccc32)cc1)c1ccc2c(c1)OCO2	33	44*	27	14	16	47*
C=CCNC(=S)N/N=C/c1cccc([N+](=O)[O-])c1	38	47*	33	-2	-13	40*
CCOC(=O)N1CCN(C(=O)c2ccc3c(c2)N(Cc2cc(C)ccc2C)C(=O)c2ccccc2S3=O)CC1 (stereo not drawn)	-14	9	12	2	4	.
CCC(C)NC(=O)COc1ccc(OCc2ccccc2)cc1 (stereo not drawn)	26	42*	13	-39	-46	34*
c1ccc(C(c2nnnn2C2CCCC2)N2CCN(c3nc4ccccc4s3)CC2)cc1 (stereo not drawn)	36	47*	12	-58	-13	-19
COc1cc2c(cc1OC)CN(C(=O)c1ccc([N+](=O)[O-])o1)CC2	35	68*	31	6	27	75*
CCOC(=O)c1ccc(NC(=O)CCS(=O)(=O)c2ccc(Br)s2)cc1	39	44*	26	2	.	18
Cc1nc2ccc(NS(=O)(=O)c3ccc(F)cc3)cc2s1	3	60*	9	14	0	0
Cc1nc2ccccc2c(=O)n1/N=C/c1ccccc1O	-8	20	26	10	2	.
O=C(Nc1cccc(-c2csc(-c3ccccc3)n2)c1)c1cccs1	18	41*	31	14	-6	32*
CSc1ccccc1C(=O)Nc1cccc(C)c1	20	44*	37	31	.	30
CC(Oc1ccc(F)cc1)C(=O)Nc1cc(Cl)ccc1-n1cncn1 (stereo not drawn)	19	6	29	49	13	.
COc1ccc(NC(=O)c2ccccc2C)cc1	-1	85*	3	11	32	10
CCCCNC(=S)Nc1cccc(S(=O)(=O)NC2=NCCC2)c1	10	3	0	29	-1	.
CCOC(=O)c1sc(=NC(=O)c2ccc(C)cc2)n(C)c1C	9	42*	35	21	.	20
O=C(NCC1(c2ccccc2)CCCC1)c1ccc(Br)cc1	35	41*	36	8	-9	13
Cc1nnc(C)n1/N=C/c1c(O)ccc2ccccc12	-9	17	-2	8	-12	.
Oc1ccc(/C=N/n2c3ccccc3c3ccccc32)cc1	-4	44*	37	20	26	75*
COc1ccc(C(=O)O/N=C(\N)c2ccccn2)cc1	34	42*	49	17	72	36*
CCC1Sc2ccc(S(=O)(=O)N3CCN(c4ccccc4)CC3)cc2NC1=O (stereo not drawn)	15	16	18	21	-4	.
COc1cc(NC(=O)c2cccs2)cc(OC)c1	26	70*	29	49	-11	56*
CC[C@@]1(C(=O)OC)N[C@H](CN(C)C(=O)Nc2ccccc2)[C@@H]2C(=O)N(Cc3ccccc3)C(=O)[C@@H]21	1	-1	8	5	5	.
SMILES	tim10-1 inh	TIM10 inh	tim23-1 inh	NALP3 yeast inh	PfHsp90 set2	TIM10 conf
S=c1nc(SCc2ccccc2)[nH]c2ccccc12	36	49*	12	19	-3	40*
O=C(CSc1ccc(-c2ccccc2)nn1)c1cccs1	21	41*	11	-48	-95	16
CCCCc1nnc(NC(=O)c2ccc(OCc3c(C)noc3C)cc2)s1	10	6	3	11	-25	.
O=C(Nc1ncc(Cc2cccc(Cl)c2Cl)s1)C1CCCO1 (stereo not drawn)	-7	-31	30	25	-12	.
COc1ccc2oc(C(=O)OCC(=O)NCc3ccco3)c(C)c2c1	-13	-15	-1	22	.	.
COc1ccccc1-n1c(=S)[nH]c2c(sc(=S)n2-c2ccccc2C)c1=O	8	1	2	-10	-2	.
CC(=O)N1CC(=O)N(Cc2ccccc2)/C(=C/c2ccccc2)C1=O	38	44*	48	27	8	40*
CCCn1c(SCC(=O)NNC(=O)c2ccccc2)nnc1-c1cccnc1	-2	-8	-3	15	12	.
C[N+](C)(CCOc1ccccc1)Cc1ccccc1	.	.	.	.	5	.
Cc1cc2nc(-c3ccc[nH]c3=O)n(Cc3ccc(F)cc3)c2cc1C	20	3	23	21	17	.
Cn1c2ccc(Br)cc2c2nnc(SCC(=O)O)nc21	31	60*	28	16	-15	75*
Cc1c(Cl)cccc1NC(=O)CCN1CCOCC1	-22	-6	0	8	-22	.
CCOC(=O)C1=C(C)N(C)C(=S)NC1c1cccc(Cl)c1Cl (stereo not drawn)	36	48*	16	-4	-3	28
CN(C)c1ccc(C(=S)NCc2ccco2)cc1	26	14	11	16	-9	.
COCCNc1cc(C)nc2cc(-c3ccc(C)cc3)nn12	25	12	28	20	32	.
CCOC(=O)C/C(N)=N/NC(=O)c1ccc(Cl)cc1Cl	0	10	0	16	11	.
C=CCN(C(=O)c1csnn1)C(C(=O)NC(C)(C)C)c1ccncc1 (stereo not drawn)	-1	2	9	13	-16	.
CC(c1ccc(Cl)cc1)n1c(-c2ccc3ccccc3n2)n[nH]c1=S (stereo not drawn)	37	30	48	21	-6	.
Cc1ccccc1COc1ccc(/C=C(\C#N)C(N)=O)cc1	3	10	11	19	18	.
CC(O)[C@H]1CNCCN1CC1(c2ccccc2)CC1 (stereo partly drawn)	5	-8	12	13	7	.
CN(CC(=O)Nc1ccc(OC(F)(F)F)cc1)C(=O)Cn1c(=O)cnc2ccccc21	-19	-1	-10	9	8	.
Cc1ccc(N2C(=O)c3cccc(Oc4ccc(Cl)cc4)c3C2=O)c(C)c1	23	42*	29	-9	-10	24
CC(C)COC(=O)NCC12C=CC(O1)C1C(=O)N(c3ccc(Cl)cc3)C(=O)C12 (stereo not drawn)	34	14	18	14	.	.
COc1cc(OC)cc(C(=O)Nc2cccc3cccnc23)c1	-5	16	21	22	0	.

Screening results deposited in PubChem by several laboratories.
